# Screening data as filed in PubChem.
# Only some compounds are listed: those with a hit (about 0.73% of all), similar ones and a draw of the others.
# TcdB inh: TcdB glycohydrolase inhibitors, primary screen, biochemical, single point, plate reader | Toxin B (Clostridioides difficile), P18177 | TcdB glycohydrolase enzymatic assay | inhibition, % at 9.99 µM | 0.24% of 350,000 active; in the data active = inhibition above about 10%
# BioA inh-1: M. tuberculosis BioA enzyme inhibitors, primary screen, biochemical, plate reader, single point, HTS; purified M. tuberculosis BioA enzyme; inhibition, % at 9.99 µM; 0.096% of 360,000 active; AID 602481, 2012; in the data active = inhibition above about 40%; inconclusive = no clear call, values can overlap the other calls
# Vc quorum ag-1: inducers of Vibrio cholerae quorum light production without autoinducers, primary screen, BH1578 luxS cqsA deficient, single point. V. cholerae BH1578 lux reporter, luminescence, 6 h. activation, % at 18.7 µM. 0.16% of 350,000 active. AID 588436, 2011; in the data active = activation mostly above about 9.7%, no sharp cut-off; inconclusive = no clear call, values can overlap the other calls; inactive = mostly below about 3.7%
# DUSP3 inh: VHR1 phosphatase inhibitors, primary screen, biochemical, absorbance, uHTS; Dual specificity protein phosphatase 3 (Homo sapiens), P51452; AID 1654, 2009; recombinant VHR phosphatase, pNPP absorbance; 0.52% of 290,000 active; inhibition, % at 13.3 µM; in the data active = inhibition above about 50%
# Target sequence (P51452 whole entry, looked up): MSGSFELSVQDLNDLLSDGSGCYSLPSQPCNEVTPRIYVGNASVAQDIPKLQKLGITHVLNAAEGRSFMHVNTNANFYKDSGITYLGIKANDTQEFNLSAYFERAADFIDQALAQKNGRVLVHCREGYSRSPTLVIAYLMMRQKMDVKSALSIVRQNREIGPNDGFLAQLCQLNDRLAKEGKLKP
# Yp Topo-I inh: Yersinia pestis topoisomerase I inhibitors, primary screen, biochemical, cleavage product accumulation, plate reader, single point; DNA topoisomerase I (Yersinia pestis CO92); Y. pestis Topo-I cleavage product accumulation; activity, % at 10 µM; 0.064% of 360,000 active; in the data active = activity above about 50%, passing the limit was not always enough; inconclusive = no clear call, values can overlap the other calls
# Vc quorum ag-2: V. cholerae lux activation without autoinducers – BH1578 luxS cqsA deficient, cherry-pick, plate reader, dose response. V. cholerae BH1578 lux reporter, luminescence, 6 h. 620 tested, under 10 active. shares compounds with Vc quorum ag-1. activation, % at 50 µM
# HeLa tox: HeLa cell cytotoxicity, dose response, cytotoxicity control, 24 h, dry powder; shares compounds with Vc quorum ag-1; HeLa viability, CellTiter-Glo ATP luminescence; activity change, negative = cytotoxicity, % at 35 µM; 25 tested, under 10 active;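 active = signal drop with fitted half-maximal concentration at or below twice the highest valid dose; inconclusive = flat curve with 30 to 70% loss, or poor fit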
# BioA inh-2: Mtb BioA enzyme inhibitors, dose response, biochemical, plate reader, cherry-pick samples, set 03; shares compounds with BioA inh-1; purified BioA enzyme; max activity, %; 310 tested, under 10 active;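 note: top concentration of the dilution series was 10 µM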
# Target sequence (P9WQ81 whole entry, looked up): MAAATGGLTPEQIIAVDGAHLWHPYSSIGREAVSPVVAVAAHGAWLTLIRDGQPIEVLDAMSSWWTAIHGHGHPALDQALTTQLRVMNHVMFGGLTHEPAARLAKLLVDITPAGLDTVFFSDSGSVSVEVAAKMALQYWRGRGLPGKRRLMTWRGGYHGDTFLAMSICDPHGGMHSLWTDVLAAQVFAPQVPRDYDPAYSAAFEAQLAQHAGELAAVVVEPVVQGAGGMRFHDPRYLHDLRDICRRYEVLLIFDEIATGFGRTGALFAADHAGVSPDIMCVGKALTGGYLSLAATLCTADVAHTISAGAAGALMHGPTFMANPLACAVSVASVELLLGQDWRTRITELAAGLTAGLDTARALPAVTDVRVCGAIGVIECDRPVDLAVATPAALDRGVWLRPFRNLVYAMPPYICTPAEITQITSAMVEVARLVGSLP
# HepG2 tox 2: cytotoxicity in HepG2 cells, dose response, cytotoxicity control, cell-based, plate reader, cherry-pick, two tests; shares compounds with BioA inh-1; max activity, %; 310 tested, under 10 active
# 3T3 cytotox 5: cytotoxicity in NIH3T3 fibroblasts, dose response, cytotoxicity control, cell-based, plate reader, cherry-pick, two tests | 310 tested, under 10 active | activity change, negative = cytotoxicity, % at 26 µM | shares compounds with BioA inh-1
# Starred values were filed as active, the others as inactive; i = inactive; ? = inconclusive; nt = no result given; + = active, no number. Unless noted, the rule behind the calls is not given here.
SMILES,TcdB inh,BioA inh-1,Vc quorum ag-1,DUSP3 inh,Yp Topo-I inh,Vc quorum ag-2,others
CCN(CC)c1ccc(CNc2nnnn2C)cc1,-3,1,+,40,-7,i,
COc1cc(C(=O)Nc2cccnc2)cc(OC)c1OC,2,80*,-1,10,5,nt,BioA inh-2=-9;HepG2 tox 2=-14;3T3 cytotox 5=-10
C/C=C/c1ccc([C@H]2[C@@H](CO)N(C(=O)Cc3cccnc3)[C@H]2CNC(C)=O)cc1,nt,9,nt,nt,nt,nt,
CCOC(=O)CNC(=O)c1sc2ncnc(N3CCc4ccccc4C3)c2c1C,1,63*,i,0,0,nt,BioA inh-2=-3;HepG2 tox 2=19;3T3 cytotox 5=4
Cc1noc(C)c1NC(=O)N(C)C[C@@H]1Oc2ncc(C#CCN(C)C)cc2C(=O)N([C@@H](C)CO)C[C@H]1C,0,0,nt,nt,nt,nt,
CC(=O)Nc1ccc2c(c1)C(=O)N(C)[C@@H]1CC[C@H](CC(=O)NCc3ccc(Cl)cc3)O[C@H]1CO2,-1,27,nt,nt,nt,nt,
CC(C)c1ccc(NS(=O)(=O)c2cccc3cccnc23)cc1,1,0,i,83,18,nt,
CCOC(=O)c1sc2cc([N+](=O)[O-])cc(SCCO)c2c1N,1,nt,23*,-4,16,0,
Cc1cc(C(=O)OCC(=O)NC2CCCCC2)c(C)o1,nt,-2,175*,19,2,660,
COc1ccccc1NC(=O)COc1ccc2c(c1)OCO2,-2,-1,105*,2,-6,212,
C/C=C/c1ccc2c(c1)O[C@H](CN(C)C(=O)CC)[C@H](C)CN([C@H](C)CO)S2(=O)=O,0,-1,nt,nt,nt,nt,
C[C@@H]1CN([C@H](C)CO)C(=O)c2c(c3ccccc3n2C)-c2ccccc2CO[C@@H]1CN(C)Cc1cccc(C(=O)O)c1,0,1,nt,nt,nt,nt,
Cc1ccc(C)c(S(=O)(=O)Nc2ccc(O)cc2)c1,nt,nt,i,29,-9,nt,
COc1cccc(-c2cnc3c(c2)C(=O)N([C@@H](C)CO)C[C@@H](C)[C@@H](CN(C)Cc2ccc(F)cc2)O3)c1,-1,3,nt,nt,nt,nt,
O=C(NCc1ccccc1F)C(=O)NCC1CCCN1S(=O)(=O)c1ccccc1 (stereo not drawn),2,-3,12,nt,6,1,
COc1ccc(Cc2c(-c3ccc(OC)c(OC)c3)nc3ccc(C)cn23)c(C)c1,2,79*,nt,nt,nt,nt,BioA inh-2=4;HepG2 tox 2=-3;3T3 cytotox 5=-1
O=C(CN1C(=O)CSC1=O)NC1CCCCC1,nt,0,17*,9,2,3,
CC(C)c1ccc(OCC(=O)NC2CCCC2)cc1,1,0,nt,-2,8,i,
Cn1c(Cn2cnc(Cl)c2Cl)nc2ccccc21,nt,2,17*,26,-3,0,
COc1ccc(S(=O)(=O)N(C)C[C@@H]2OCCCC[C@@H](C)Oc3ccc(NC(=O)Nc4cccc5ccccc45)cc3C(=O)N([C@@H](C)CO)C[C@@H]2C)cc1,-1,-1,nt,nt,nt,nt,
O=C(c1ccco1)N1CCN(C(=O)c2cnn(-c3cccc(F)c3)c2C2CCNCC2)CC1,-1,-1,0,-4,1,nt,
COc1ccc(S(=O)(=O)N2CCN(Cc3ccc(Cl)cc3)CC2)cc1,nt,nt,i,5,19,nt,
O=C1C2Sc3[nH]c(=O)sc3C(c3ccccc3)C2C(=O)N1c1ccc(Cl)cc1 (stereo not drawn),nt,2,i,25,-4,nt,
Cc1ccc(/C=C/C(=O)N2CCCC(C)C2)cc1 (stereo not drawn),1,1,0,3,3,nt,
CCC1(CC)NC(=O)N(CC(=O)OCC(=O)NC(=O)c2ccc(Cl)cc2)C1=O,-1,nt,0,-11,-4,nt,
SMILES,TcdB inh,BioA inh-1,Vc quorum ag-1,DUSP3 inh,Yp Topo-I inh,Vc quorum ag-2,others
CCC(=O)Nc1ccc2c(c1)C(=O)N(C)C[C@H](OC)[C@@H](C)CN(Cc1ccccc1F)[C@@H](C)CO2,1,4,nt,nt,nt,nt,
COc1ccc2[nH]c(=O)c(CN(C(=O)c3cccnc3)c3ccc(C)cc3)cc2c1,nt,-1,18,15,9,0,
CCCn1nnnc1NCc1ccc(N(CC)CC)cc1,-1,1,nt,-16,-3,i,HeLa tox=-3
CCc1ccc(NC(=O)CSc2nc(=O)n(CCCN3CCOCC3)c3c2CCCC3)cc1,0,3,i,nt,23,nt,
CC(=O)N(C)C[C@@H]1Oc2cc(-c3ccc(C)cc3)ccc2S(=O)(=O)N([C@@H](C)CO)C[C@H]1C,-6,-2,nt,nt,nt,nt,
COC(=O)c1c(C(=O)OC)c(-c2ccccc2)n2c1CS(=O)C2 (stereo not drawn),nt,73*,i,-11,-2,nt,BioA inh-2=-2;HepG2 tox 2=24;3T3 cytotox 5=6
CCCNC(=O)COC(=O)/C=C/c1ccc(C)o1,1,nt,+,14,5,i,
O=C(COc1ccc2ccc(=O)oc2c1)Nc1cccnc1,0,49*,3,-2,3,nt,BioA inh-2=-9;HepG2 tox 2=-7;3T3 cytotox 5=-4
Cc1nn(CC(O)CN2c3ccccc3Sc3ccccc32)c(C)c1Br (stereo not drawn),nt,0,25*,-11,1,0,
COc1ccc2[nH]c(=O)c(CN(C(=O)c3cccnc3)c3cccc(C)c3)cc2c1,0,-2,0,-14,13,nt,
C[C@@H]1CN([C@@H](C)CO)C(=O)c2cc(NS(=O)(=O)c3ccc(F)cc3)ccc2O[C@H]1CN(C)Cc1ccc2c(c1)OCO2,1,2,nt,nt,nt,nt,
CCCn1nnnc1NCc1ccc(SC)cc1,-5,-1,nt,6,-3,i,
COc1ccc(C(CNC(=O)c2ccc(-c3cccc(C(F)(F)F)c3)o2)N2CCOCC2)cc1 (stereo not drawn),1,1,14,nt,4,0,
Fc1ccc(NCc2cn3ccccc3n2)cc1,nt,-1,17*,-2,2,1,
Cc1cc(C)c(C(=O)C(C)OC(=O)Cn2cnc3c2c(=O)n(C)c(=O)n3C)cc1C (stereo not drawn),1,nt,i,nt,7,nt,
CC(C)(C)c1ccc(C(=O)NNC(=S)NC(=O)c2cccnc2)cc1,-1,1,22,7,-4,nt,
CCCn1nnnc1NCc1ccc(OC)cc1OC,1,3,+,9,-1,i,
CN(C1CCCCC1)S(=O)(=O)CCNC(=O)c1ccccc1,0,0,14,nt,13,0,
